# Measured values from PubChem BioAssay (EPA / NIEHS).
# The source holds several records for some structures; these can differ, active in one and inactive in another. Activity calls are given as the source filed them. Rule for the calls: active = hit-call score of the fitted dose curve at least 0.9, where 1 is the maximum; inactive = score below 0.9.
# What was measured:
# [1] = read-out: Monokine induced gamma interferon (MIG), CXCL9 (gene 4283); assay: BSK_hDFCGF_MIG: BioMAP Diversity Plus: hDFCGF Assay for Monokine induced gamma interferon (MIG) Biomarker Activity (AID 2283063); settings: primary human foreskin fibroblasts; actives raise or lower the signal
# How it was run: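 ELISA read-out of MIG from primary human dermal fibroblasts 24 h post-dosing. Gain or loss of signal fitted bidirectionally, DMSO as baseline.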
# [2] = read-out: Matrix Metallopeptidase 1 (MMP1), MMP1 (gene 4312); assay: BSK_hDFCGF_MMP1: BioMAP Diversity Plus: hDFCGF Assay for Matrix Metallopeptidase 1 (MMP1) Biomarker Activity (AID 2283064); settings: primary human foreskin fibroblasts; actives raise or lower the signal
# How it was run: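 hDFCGF primary fibroblasts (human foreskin); chemical added; 24 h; MMP1 by ELISA; bidirectional fit vs DMSO.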
# [3] = read-out: Vascular cell adhesion molecule 1 (VCAM1), VCAM1 (gene 7412); assay: BSK_hDFCGF_VCAM1: BioMAP Diversity Plus: hDFCGF Assay for Vascular cell adhesion molecule 1 (VCAM1) Biomarker Activity (AID 2283065); settings: primary human foreskin fibroblasts; actives raise or lower the signal;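 for AC50: VCAM-1 protein level quantified by ELISA after 24 h chemical exposure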
# How it was run: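 Primary human foreskin fibroblasts (hDFCGF system) were dosed with chemical and VCAM-1 was measured by ELISA 24 h later. Bidirectional curve fitting used DMSO as negative control and activity baseline.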
# [4] = read-out: Plasminogen activator inhibitor-1 (PAI1), SERPINE1 (gene 5054); assay: BSK_hDFCGF_PAI1: BioMAP Diversity Plus: hDFCGF Assay for Plasminogen activator inhibitor-1 (PAI1) Biomarker Activity (AID 2283066); settings: primary human foreskin fibroblasts; actives raise or lower the signal
# How it was run: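 Primary dermal fibroblasts (human foreskin), hDFCGF system; compound 24 h; PAI-1 by ELISA; bidirectional fit vs DMSO control.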
# [5] = read-out: Intercellular Adhesion Molecule 1 (ICAM1), ICAM1 (gene 3383); assay: BSK_KF3CT_ICAM1: BioMAP Diversity Plus: KF3CT Assay for Intercellular Adhesion Molecule 1 (ICAM1) Biomarker Activity (AID 2283067); settings: primary human keratinocytes with fibroblasts; actives raise or lower the signal
# How it was run: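 Human keratinocyte plus foreskin fibroblast primary co-culture was exposed to chemical for 24 h. ICAM-1 was then quantified by ELISA, and the data were fit bidirectionally against DMSO as the negative control and baseline.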
# [6] = read-out: Interferon-gamma inducible Protein 10 (IP10), CXCL10 (gene 3627); assay: BSK_KF3CT_IP10: BioMAP Diversity Plus: KF3CT Assay for Interferon-gamma inducible Protein 10 (IP10) Biomarker Activity (AID 2283068); settings: primary human keratinocytes with fibroblasts; actives raise or lower the signal
# How it was run: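 Human keratinocyte plus foreskin fibroblast primary co-culture exposed to test chemical for 24 h; IP-10 measured by ELISA. Concentration-response fitted bidirectionally against DMSO control as baseline.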
# [7] = BSK_KF3CT_SRB: Viability Assessment in the BioMAP Diversity Plus: KF3CT Assay (AID 2283069); settings: primary human keratinocytes with fibroblasts;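 note: total protein by sulforhodamine B staining as a cytotoxicity measure; read 24 h after compound addition; fitted for both signal gain and loss against DMSO baseline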
# How it was run: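 Keratinocytes co-cultured with foreskin fibroblasts (human primary); chemical added, 24 h; fix 10% TCA, stain 0.1% SRB, A560. Bidirectional fit vs DMSO.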
# [8] = read-out: Interleukin-1 alpha (IL1a), IL1A (gene 3552); assay: BSK_KF3CT_IL1a: BioMAP Diversity Plus: KF3CT Assay for Interleukin-1 alpha (IL1a) Biomarker Activity (AID 2283070); settings: primary human keratinocytes with fibroblasts; actives raise or lower the signal
# How it was run: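 Chemicals were dosed onto co-cultured human keratinocytes and foreskin fibroblasts, IL-1a was quantified by ELISA at 24 h, and activity was fitted in both directions relative to DMSO controls.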
# [9] = read-out: TIMP metallopeptidase inhibitor 2 (TIMP2), TIMP2 (gene 7077); assay: BSK_KF3CT_TIMP2: BioMAP Diversity Plus: KF3CT Assay for TIMP metallopeptidase inhibitor 2 (TIMP2) Biomarker Activity (AID 2283071); settings: primary human keratinocytes with fibroblasts; actives raise or lower the signal
# How it was run: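 Cells: human keratinocytes co-cultured with foreskin fibroblasts. Treat with chemical, 24 h. Measure TIMP-2 by ELISA; fit curves bidirectionally vs DMSO baseline.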
# [10] = read-out: TIMP metallopeptidase inhibitor 1 (TIMP1), TIMP1 (gene 7076); assay: BSK_hDFCGF_TIMP1: BioMAP Diversity Plus: hDFCGF Assay for TIMP metallopeptidase inhibitor 1 (TIMP1) Biomarker Activity (AID 2283062); settings: primary human foreskin fibroblasts; actives raise or lower the signal
# How it was run: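 Primary human foreskin fibroblasts in the hDFCGF system were dosed with compound for 24 h, then TIMP-1 was measured by ELISA. Activity was fitted bidirectionally relative to DMSO control; parallel SRB staining assessed cytotoxicity.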
smiles,measurement,setting,value
ClC1C(Cl)C(Cl)C(Cl)C(Cl)C1Cl (stereo not drawn),outcome,[1],inactive
same,outcome,[2],inactive
same,outcome,[3],inactive
same,outcome,[4],inactive
same,outcome,[5],inactive
same,outcome,[6],inactive
same,outcome,[7],inactive
same,outcome,[8],inactive
same,AC50,[9],20 µM (active)
same,outcome,[9],inactive
O=[N+]([O-])/N=C1\NCCN1Cc1ccc(Cl)nc1,outcome,[10],inactive
same,outcome,[1],inactive
same,outcome,[2],inactive
same,outcome,[3],inactive
same,outcome,[5],inactive
same,outcome,[6],inactive
same,outcome,[7],inactive
same,outcome,[8],inactive
same,outcome,[9],inactive
CCCN(CCOc1c(Cl)cc(Cl)cc1Cl)C(=O)n1ccnc1,outcome,[1],inactive
same,outcome,[2],inactive
same,outcome,[3],inactive
same,outcome,[5],inactive
same,outcome,[6],inactive
same,outcome,[7],inactive
same,outcome,[8],inactive
same,outcome,[9],inactive
CCN(CC)C(=O)SCc1ccc(Cl)cc1,outcome,[1],inactive
same,outcome,[2],inactive
same,outcome,[3],inactive
same,outcome,[5],inactive
same,outcome,[6],inactive
same,outcome,[7],inactive
same,outcome,[8],inactive
same,outcome,[9],inactive
CCOc1nc(NC)nc(NC(=O)NS(=O)(=O)c2ccccc2C(=O)OC)n1,outcome,[1],inactive
same,AC50,[2],20 µM (active)
same,outcome,[3],inactive
same,outcome,[5],inactive
same,AC50,[6],20 µM (active)
same,outcome,[7],inactive
same,outcome,[8],inactive
same,outcome,[9],inactive
CC1(C)C(C=C(Cl)Cl)C1C(=O)OC(C#N)c1ccc(F)c(Oc2ccccc2)c1 (stereo not drawn),outcome,[1],inactive
same,outcome,[2],inactive
same,outcome,[3],inactive
same,outcome,[5],inactive
same,outcome,[6],inactive
same,outcome,[7],inactive
same,outcome,[8],inactive
same,outcome,[9],inactive
O=C(O)COc1ccc(Cl)cc1Cl,outcome,[1],inactive
same,outcome,[2],inactive
same,outcome,[3],inactive
same,outcome,[5],inactive
same,outcome,[6],inactive
same,outcome,[7],inactive
same,outcome,[8],inactive
same,outcome,[9],inactive
COc1cc(OC)nc(NC(=O)NS(=O)(=O)c2cc(NC=O)ccc2C(=O)N(C)C)n1,outcome,[1],inactive
same,outcome,[2],inactive
same,outcome,[3],inactive
same,outcome,[5],inactive
same,outcome,[6],inactive
same,outcome,[7],inactive
same,outcome,[8],inactive
same,outcome,[9],inactive
CC(C)N(C(=O)COc1nnc(C(F)(F)F)s1)c1ccc(F)cc1,outcome,[1],inactive
same,AC50,[2],17.7 µM (active)
same,AC50,[3],8.54 µM (active)
same,outcome,[5],inactive
same,AC50,[6],30.8 µM (active)
same,outcome,[7],inactive
same,outcome,[8],inactive
same,outcome,[9],inactive
Oc1ccc(Cl)cc1Cc1ccccc1,AC50,[3],14.5 µM (active) [middle of 7 runs]
CCS(=O)(=O)c1cccnc1S(=O)(=O)NC(=O)Nc1nc(OC)cc(OC)n1,outcome,[1],inactive
same,outcome,[2],inactive
same,outcome,[3],inactive
same,outcome,[5],inactive
same,AC50,[6],0.266 µM (active)
same,outcome,[7],inactive
same,outcome,[8],inactive
same,outcome,[9],inactive
COP(=S)(OC)Oc1ccc(SC)c(C)c1,outcome,[1],inactive
same,AC50,[2],9.5 µM (active)
same,outcome,[3],inactive
same,outcome,[5],inactive
same,outcome,[6],inactive
same,outcome,[7],inactive
same,outcome,[8],inactive
same,outcome,[9],inactive
CC1(c2ccc(Oc3ccccc3)cc2)OC(=O)N(Nc2ccccc2)C1=O (stereo not drawn),outcome,[1],inactive
same,outcome,[2],inactive
same,outcome,[3],inactive
same,outcome,[5],inactive
same,outcome,[6],inactive
same,outcome,[7],inactive
same,outcome,[8],inactive
same,outcome,[9],inactive
C#CCN1C(=O)COc2cc(F)c(N3C(=O)C4=C(CCCC4)C3=O)cc21,outcome,[1],inactive
same,outcome,[2],inactive
same,outcome,[3],inactive
same,outcome,[5],inactive
same,outcome,[6],inactive
same,outcome,[7],inactive
same,outcome,[8],inactive
same,outcome,[9],inactive
CC(C)(C)C(O)C(Oc1ccc(Cl)cc1)n1cncn1 (stereo not drawn),outcome,[1],inactive
same,outcome,[2],inactive
same,outcome,[3],inactive
same,outcome,[5],inactive
same,outcome,[6],inactive
same,outcome,[7],inactive
same,outcome,[8],inactive
same,outcome,[9],inactive
CC(C)(C)C(O)/C(=C\c1ccc(Cl)cc1Cl)n1cncn1 (stereo not drawn),outcome,[1],inactive
same,outcome,[2],inactive
same,AC50,[3],31.6 µM (active)
same,AC50,[5],34.4 µM (active)
same,AC50,[6],29.7 µM (active)
same,AC50,[7],20 µM (active)
same,outcome,[8],inactive
same,AC50,[9],33.2 µM (active)
CN1CSC(=S)N(C)C1,AC50,[1],14.1 µM (active)
same,outcome,[2],inactive
same,AC50,[3],9.28 µM (active)
same,outcome,[5],inactive
same,outcome,[6],inactive
same,outcome,[7],inactive
same,outcome,[8],inactive
same,outcome,[9],inactive
CCc1ccc(C(=O)NN(C(=O)c2cc(C)cc(C)c2)C(C)(C)C)cc1,outcome,[1],inactive
same,outcome,[2],inactive
same,outcome,[3],inactive
same,outcome,[5],inactive
same,outcome,[6],inactive
same,outcome,[7],inactive
same,outcome,[8],inactive
same,outcome,[9],inactive
CCC(C)Nc1c([N+](=O)[O-])cc(C(C)(C)C)cc1[N+](=O)[O-] (stereo not drawn),outcome,[1],inactive
same,outcome,[2],inactive
same,AC50,[3],15.4 µM (active)
same,outcome,[5],inactive
same,outcome,[6],inactive
same,outcome,[7],inactive
same,outcome,[8],inactive
same,outcome,[9],inactive
CCC(C)(C)C(=O)OC1=C(c2ccc(Cl)cc2Cl)C(=O)OC12CCCCC2,AC50,[1],9.84 µM (active)
same,AC50,[2],7.8 µM (active)
same,AC50,[3],9.68 µM (active)
same,AC50,[5],29.5 µM (active)
same,AC50,[6],29.9 µM (active)
same,AC50,[7],31.9 µM (active)
same,AC50,[8],31.1 µM (active)
same,AC50,[9],28 µM (active)
COc1nn(CSP(=S)(OC)OC)c(=O)s1,outcome,[1],inactive
same,outcome,[2],inactive
same,outcome,[3],inactive
same,outcome,[5],inactive
same,outcome,[6],inactive
same,outcome,[7],inactive
same,outcome,[8],inactive
same,outcome,[9],inactive
O=S1OCC2C(CO1)C1(Cl)C(Cl)=C(Cl)C2(Cl)C1(Cl)Cl (stereo not drawn),AC50,[1],37.6 µM (active)
same,AC50,[2],36.7 µM (active)
same,AC50,[3],33.5 µM (active)
same,AC50,[5],31.9 µM (active)
same,AC50,[6],29.9 µM (active)
same,AC50,[7],29.5 µM (active)
same,AC50,[8],29.1 µM (active)
same,AC50,[9],26.9 µM (active)
CNC(=O)Oc1cccc(N=CN(C)C)c1,AC50,[1],15.4 µM (active)
same,outcome,[2],inactive
same,AC50,[3],8.35 µM (active)
same,outcome,[5],inactive
same,outcome,[6],inactive
same,outcome,[7],inactive
same,outcome,[8],inactive
same,outcome,[9],inactive
O=C1c2ccccc2C(=O)N1SC(Cl)(Cl)Cl,AC50,[1],18.3 µM (active)
same,outcome,[2],inactive
same,outcome,[3],inactive
same,outcome,[5],inactive
same,AC50,[6],26.8 µM (active)
same,outcome,[7],inactive
same,outcome,[8],inactive
same,outcome,[9],inactive
O=C(O)CCCOc1ccc(Cl)cc1Cl,outcome,[1],inactive
same,outcome,[2],inactive
same,outcome,[3],inactive
same,outcome,[5],inactive
same,AC50,[6],23.6 µM (active)
same,outcome,[7],inactive
same,outcome,[8],inactive
same,outcome,[9],inactive
CCOCN(C(=O)CCl)c1c(C)cccc1CC,AC50,[1],22.8 µM (active)
same,AC50,[2],5.13 µM (active)
same,AC50,[3],3.54 µM (active)
same,outcome,[5],inactive
same,AC50,[6],23.6 µM (active)
same,outcome,[7],inactive
same,outcome,[8],inactive
same,outcome,[9],inactive
O=C(NC(=O)c1c(F)cccc1F)Nc1ccc(OC(F)(F)C(F)OC(F)(F)F)c(Cl)c1 (stereo not drawn),outcome,[1],inactive
same,outcome,[2],inactive
same,outcome,[3],inactive
same,outcome,[5],inactive
same,outcome,[6],inactive
same,outcome,[7],inactive
same,outcome,[8],inactive
same,outcome,[9],inactive
COC(=O)c1ccccc1CS(=O)(=O)NC(=O)Nc1nc(OC)cc(OC)n1,outcome,[1],inactive
same,outcome,[2],inactive
same,outcome,[3],inactive
same,outcome,[5],inactive
same,outcome,[6],inactive
same,outcome,[7],inactive
same,outcome,[8],inactive
same,outcome,[9],inactive
N#Cc1c(Cl)c(Cl)c(Cl)c(C#N)c1Cl,AC50,[1],0.148 µM (active)
same,AC50,[2],0.986 µM (active)
same,AC50,[3],1.08 µM (active)
same,AC50,[5],0.786 µM (active)
same,AC50,[6],0.585 µM (active)
same,AC50,[7],1.49 µM (active)
same,AC50,[8],1.5 µM (active)
same,AC50,[9],1.89 µM (active)
